Data reported in the supplement of paper PMC11732987, “Enantioselective OTUD7B fragment discovery through chemoproteomics screening and high-throughput optimisation” (Communications Chemistry, 2025).

Key:
Test in all cases: log2 ratio of Biotin-Ahx-Ub-VS probe labelling (fragment/DMSO); higher = less target engagement (more negative = stronger competition), active = hit call of the paper (q ≤ 0.05, log2 ratio ≤ -1)
Conditions in all cases: compound concentration: 200 uM; treatment time: 3 h
USP34 = USP34 (UniProt Q70CQ2)
How it was run: (§1)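 HEK293T lysate in Tris/CHAPS/IGEPAL buffer with protease inhibitors (495 µg per sample) was given fragment at 200 µM or vehicle for 3 h, in triplicate. It then received Biotin-Ahx-Ub-VS at 0.5 µM final for 1 h. Labelled DUBs were NeutrAvidin-enriched, digested with LysC and trypsin, and run by diaPASEF LC-MS/MS. Values are average log2 fragment/vehicle ratios by unpaired t-test on global-median-normalised Spectronaut quantities of proteins with ≥2 unique peptides.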

USP36 = molecular target: T1, USP36 (UniProt Q9P275)
T1 sequence (whole entry): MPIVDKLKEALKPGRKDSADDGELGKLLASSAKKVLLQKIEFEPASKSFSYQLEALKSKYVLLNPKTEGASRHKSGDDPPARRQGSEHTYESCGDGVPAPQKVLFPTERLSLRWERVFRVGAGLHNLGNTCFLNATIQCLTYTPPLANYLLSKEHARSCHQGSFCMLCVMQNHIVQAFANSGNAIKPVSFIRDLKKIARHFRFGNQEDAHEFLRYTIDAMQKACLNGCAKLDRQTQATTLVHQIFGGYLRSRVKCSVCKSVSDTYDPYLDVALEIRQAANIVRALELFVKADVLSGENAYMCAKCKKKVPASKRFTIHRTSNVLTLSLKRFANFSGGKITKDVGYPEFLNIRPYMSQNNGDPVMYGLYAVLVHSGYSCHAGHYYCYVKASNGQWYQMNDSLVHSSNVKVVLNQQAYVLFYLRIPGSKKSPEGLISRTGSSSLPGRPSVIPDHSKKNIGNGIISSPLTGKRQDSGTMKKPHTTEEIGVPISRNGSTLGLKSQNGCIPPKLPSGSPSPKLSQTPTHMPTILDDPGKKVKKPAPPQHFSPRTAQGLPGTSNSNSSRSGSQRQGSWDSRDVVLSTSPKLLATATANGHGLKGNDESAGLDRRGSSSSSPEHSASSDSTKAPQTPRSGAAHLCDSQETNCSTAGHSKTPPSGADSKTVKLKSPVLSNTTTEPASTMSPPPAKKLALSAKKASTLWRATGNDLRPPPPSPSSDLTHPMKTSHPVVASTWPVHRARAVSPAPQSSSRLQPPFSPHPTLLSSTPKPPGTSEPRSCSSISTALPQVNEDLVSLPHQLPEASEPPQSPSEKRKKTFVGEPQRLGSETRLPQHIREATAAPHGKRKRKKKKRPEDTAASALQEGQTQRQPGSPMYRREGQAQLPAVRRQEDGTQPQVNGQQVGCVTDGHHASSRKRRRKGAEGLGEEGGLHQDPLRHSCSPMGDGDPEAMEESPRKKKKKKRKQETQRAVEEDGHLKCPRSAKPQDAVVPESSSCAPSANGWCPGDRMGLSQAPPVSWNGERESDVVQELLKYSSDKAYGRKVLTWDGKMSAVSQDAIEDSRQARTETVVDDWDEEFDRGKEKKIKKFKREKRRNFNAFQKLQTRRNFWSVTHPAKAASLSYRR
How it was run: as §1

USP38 = molecular target: T2, USP38 (UniProt Q8NB14)
T2 sequence (whole entry): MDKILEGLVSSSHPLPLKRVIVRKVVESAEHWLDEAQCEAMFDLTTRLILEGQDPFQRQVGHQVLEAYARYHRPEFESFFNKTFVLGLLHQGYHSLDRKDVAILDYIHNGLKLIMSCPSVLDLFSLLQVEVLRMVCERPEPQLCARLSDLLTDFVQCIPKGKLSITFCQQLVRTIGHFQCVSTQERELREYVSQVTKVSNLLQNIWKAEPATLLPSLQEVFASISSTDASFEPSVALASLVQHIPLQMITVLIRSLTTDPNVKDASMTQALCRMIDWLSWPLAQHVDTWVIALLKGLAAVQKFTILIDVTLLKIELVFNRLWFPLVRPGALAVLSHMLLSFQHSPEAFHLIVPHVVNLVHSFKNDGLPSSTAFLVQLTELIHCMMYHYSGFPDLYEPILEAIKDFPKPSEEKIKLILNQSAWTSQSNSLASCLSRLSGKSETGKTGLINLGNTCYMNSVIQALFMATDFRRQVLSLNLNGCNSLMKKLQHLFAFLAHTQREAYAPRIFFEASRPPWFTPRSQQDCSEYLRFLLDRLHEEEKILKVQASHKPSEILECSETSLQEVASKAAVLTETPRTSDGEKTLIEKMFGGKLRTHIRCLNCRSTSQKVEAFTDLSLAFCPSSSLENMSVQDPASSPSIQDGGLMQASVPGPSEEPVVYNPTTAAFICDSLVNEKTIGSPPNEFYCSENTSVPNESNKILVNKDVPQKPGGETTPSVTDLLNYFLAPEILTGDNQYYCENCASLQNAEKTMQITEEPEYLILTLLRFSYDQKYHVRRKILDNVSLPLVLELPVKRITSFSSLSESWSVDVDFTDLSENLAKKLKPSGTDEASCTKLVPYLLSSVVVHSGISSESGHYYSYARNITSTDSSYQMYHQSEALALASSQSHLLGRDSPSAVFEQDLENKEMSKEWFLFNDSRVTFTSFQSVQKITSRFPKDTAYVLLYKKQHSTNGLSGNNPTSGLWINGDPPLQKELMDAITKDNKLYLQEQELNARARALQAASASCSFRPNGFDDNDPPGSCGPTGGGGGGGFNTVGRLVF
How it was run: as §1

USP39 = molecular target: T3, USP39 (UniProt Q53GS9)
T3 sequence (whole entry): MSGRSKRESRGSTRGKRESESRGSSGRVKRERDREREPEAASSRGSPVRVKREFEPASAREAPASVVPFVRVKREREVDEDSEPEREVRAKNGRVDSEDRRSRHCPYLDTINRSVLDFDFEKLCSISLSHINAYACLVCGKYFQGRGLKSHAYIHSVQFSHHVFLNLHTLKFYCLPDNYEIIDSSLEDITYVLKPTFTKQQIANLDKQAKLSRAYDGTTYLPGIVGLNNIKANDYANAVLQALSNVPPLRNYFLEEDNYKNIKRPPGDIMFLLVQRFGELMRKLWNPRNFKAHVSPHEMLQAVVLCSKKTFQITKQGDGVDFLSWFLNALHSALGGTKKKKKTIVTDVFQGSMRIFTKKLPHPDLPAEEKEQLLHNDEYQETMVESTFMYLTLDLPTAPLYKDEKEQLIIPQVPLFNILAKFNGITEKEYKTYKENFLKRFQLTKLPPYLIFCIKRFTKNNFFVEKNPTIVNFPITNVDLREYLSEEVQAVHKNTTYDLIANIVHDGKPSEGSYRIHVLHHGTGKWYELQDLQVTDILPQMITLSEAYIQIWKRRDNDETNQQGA
How it was run: as §1

USP4 = molecular target: T4, USP4 (UniProt Q13107)
T4 sequence (whole entry): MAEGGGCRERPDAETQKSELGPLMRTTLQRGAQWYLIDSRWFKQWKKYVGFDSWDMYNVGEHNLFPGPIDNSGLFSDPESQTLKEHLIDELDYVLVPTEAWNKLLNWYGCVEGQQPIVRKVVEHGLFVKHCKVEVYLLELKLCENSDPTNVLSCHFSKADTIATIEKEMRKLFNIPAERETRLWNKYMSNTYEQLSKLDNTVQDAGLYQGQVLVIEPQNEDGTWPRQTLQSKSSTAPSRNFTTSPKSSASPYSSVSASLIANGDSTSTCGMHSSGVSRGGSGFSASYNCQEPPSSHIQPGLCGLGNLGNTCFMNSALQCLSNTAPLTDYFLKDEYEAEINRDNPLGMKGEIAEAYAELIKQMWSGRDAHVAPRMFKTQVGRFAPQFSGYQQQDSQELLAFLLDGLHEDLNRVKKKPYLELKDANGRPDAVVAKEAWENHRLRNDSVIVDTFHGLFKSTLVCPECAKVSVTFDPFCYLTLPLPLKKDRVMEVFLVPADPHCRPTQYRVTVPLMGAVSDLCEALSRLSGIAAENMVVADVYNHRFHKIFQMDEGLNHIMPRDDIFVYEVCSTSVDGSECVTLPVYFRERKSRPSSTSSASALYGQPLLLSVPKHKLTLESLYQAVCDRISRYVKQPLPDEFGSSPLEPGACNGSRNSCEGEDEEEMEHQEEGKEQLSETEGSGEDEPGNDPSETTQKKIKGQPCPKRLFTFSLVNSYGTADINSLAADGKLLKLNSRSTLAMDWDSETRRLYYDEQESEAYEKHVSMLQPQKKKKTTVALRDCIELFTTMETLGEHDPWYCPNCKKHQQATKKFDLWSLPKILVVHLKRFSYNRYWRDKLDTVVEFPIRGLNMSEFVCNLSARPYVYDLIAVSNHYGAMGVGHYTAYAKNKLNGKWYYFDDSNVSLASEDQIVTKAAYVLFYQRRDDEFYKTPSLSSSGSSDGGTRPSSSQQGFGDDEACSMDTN
How it was run: as §1

Measured: log2 ratio of Biotin-Ahx-Ub-VS probe labelling

Chain of USP34 (Q70CQ2 whole entry, the tested form may be a part): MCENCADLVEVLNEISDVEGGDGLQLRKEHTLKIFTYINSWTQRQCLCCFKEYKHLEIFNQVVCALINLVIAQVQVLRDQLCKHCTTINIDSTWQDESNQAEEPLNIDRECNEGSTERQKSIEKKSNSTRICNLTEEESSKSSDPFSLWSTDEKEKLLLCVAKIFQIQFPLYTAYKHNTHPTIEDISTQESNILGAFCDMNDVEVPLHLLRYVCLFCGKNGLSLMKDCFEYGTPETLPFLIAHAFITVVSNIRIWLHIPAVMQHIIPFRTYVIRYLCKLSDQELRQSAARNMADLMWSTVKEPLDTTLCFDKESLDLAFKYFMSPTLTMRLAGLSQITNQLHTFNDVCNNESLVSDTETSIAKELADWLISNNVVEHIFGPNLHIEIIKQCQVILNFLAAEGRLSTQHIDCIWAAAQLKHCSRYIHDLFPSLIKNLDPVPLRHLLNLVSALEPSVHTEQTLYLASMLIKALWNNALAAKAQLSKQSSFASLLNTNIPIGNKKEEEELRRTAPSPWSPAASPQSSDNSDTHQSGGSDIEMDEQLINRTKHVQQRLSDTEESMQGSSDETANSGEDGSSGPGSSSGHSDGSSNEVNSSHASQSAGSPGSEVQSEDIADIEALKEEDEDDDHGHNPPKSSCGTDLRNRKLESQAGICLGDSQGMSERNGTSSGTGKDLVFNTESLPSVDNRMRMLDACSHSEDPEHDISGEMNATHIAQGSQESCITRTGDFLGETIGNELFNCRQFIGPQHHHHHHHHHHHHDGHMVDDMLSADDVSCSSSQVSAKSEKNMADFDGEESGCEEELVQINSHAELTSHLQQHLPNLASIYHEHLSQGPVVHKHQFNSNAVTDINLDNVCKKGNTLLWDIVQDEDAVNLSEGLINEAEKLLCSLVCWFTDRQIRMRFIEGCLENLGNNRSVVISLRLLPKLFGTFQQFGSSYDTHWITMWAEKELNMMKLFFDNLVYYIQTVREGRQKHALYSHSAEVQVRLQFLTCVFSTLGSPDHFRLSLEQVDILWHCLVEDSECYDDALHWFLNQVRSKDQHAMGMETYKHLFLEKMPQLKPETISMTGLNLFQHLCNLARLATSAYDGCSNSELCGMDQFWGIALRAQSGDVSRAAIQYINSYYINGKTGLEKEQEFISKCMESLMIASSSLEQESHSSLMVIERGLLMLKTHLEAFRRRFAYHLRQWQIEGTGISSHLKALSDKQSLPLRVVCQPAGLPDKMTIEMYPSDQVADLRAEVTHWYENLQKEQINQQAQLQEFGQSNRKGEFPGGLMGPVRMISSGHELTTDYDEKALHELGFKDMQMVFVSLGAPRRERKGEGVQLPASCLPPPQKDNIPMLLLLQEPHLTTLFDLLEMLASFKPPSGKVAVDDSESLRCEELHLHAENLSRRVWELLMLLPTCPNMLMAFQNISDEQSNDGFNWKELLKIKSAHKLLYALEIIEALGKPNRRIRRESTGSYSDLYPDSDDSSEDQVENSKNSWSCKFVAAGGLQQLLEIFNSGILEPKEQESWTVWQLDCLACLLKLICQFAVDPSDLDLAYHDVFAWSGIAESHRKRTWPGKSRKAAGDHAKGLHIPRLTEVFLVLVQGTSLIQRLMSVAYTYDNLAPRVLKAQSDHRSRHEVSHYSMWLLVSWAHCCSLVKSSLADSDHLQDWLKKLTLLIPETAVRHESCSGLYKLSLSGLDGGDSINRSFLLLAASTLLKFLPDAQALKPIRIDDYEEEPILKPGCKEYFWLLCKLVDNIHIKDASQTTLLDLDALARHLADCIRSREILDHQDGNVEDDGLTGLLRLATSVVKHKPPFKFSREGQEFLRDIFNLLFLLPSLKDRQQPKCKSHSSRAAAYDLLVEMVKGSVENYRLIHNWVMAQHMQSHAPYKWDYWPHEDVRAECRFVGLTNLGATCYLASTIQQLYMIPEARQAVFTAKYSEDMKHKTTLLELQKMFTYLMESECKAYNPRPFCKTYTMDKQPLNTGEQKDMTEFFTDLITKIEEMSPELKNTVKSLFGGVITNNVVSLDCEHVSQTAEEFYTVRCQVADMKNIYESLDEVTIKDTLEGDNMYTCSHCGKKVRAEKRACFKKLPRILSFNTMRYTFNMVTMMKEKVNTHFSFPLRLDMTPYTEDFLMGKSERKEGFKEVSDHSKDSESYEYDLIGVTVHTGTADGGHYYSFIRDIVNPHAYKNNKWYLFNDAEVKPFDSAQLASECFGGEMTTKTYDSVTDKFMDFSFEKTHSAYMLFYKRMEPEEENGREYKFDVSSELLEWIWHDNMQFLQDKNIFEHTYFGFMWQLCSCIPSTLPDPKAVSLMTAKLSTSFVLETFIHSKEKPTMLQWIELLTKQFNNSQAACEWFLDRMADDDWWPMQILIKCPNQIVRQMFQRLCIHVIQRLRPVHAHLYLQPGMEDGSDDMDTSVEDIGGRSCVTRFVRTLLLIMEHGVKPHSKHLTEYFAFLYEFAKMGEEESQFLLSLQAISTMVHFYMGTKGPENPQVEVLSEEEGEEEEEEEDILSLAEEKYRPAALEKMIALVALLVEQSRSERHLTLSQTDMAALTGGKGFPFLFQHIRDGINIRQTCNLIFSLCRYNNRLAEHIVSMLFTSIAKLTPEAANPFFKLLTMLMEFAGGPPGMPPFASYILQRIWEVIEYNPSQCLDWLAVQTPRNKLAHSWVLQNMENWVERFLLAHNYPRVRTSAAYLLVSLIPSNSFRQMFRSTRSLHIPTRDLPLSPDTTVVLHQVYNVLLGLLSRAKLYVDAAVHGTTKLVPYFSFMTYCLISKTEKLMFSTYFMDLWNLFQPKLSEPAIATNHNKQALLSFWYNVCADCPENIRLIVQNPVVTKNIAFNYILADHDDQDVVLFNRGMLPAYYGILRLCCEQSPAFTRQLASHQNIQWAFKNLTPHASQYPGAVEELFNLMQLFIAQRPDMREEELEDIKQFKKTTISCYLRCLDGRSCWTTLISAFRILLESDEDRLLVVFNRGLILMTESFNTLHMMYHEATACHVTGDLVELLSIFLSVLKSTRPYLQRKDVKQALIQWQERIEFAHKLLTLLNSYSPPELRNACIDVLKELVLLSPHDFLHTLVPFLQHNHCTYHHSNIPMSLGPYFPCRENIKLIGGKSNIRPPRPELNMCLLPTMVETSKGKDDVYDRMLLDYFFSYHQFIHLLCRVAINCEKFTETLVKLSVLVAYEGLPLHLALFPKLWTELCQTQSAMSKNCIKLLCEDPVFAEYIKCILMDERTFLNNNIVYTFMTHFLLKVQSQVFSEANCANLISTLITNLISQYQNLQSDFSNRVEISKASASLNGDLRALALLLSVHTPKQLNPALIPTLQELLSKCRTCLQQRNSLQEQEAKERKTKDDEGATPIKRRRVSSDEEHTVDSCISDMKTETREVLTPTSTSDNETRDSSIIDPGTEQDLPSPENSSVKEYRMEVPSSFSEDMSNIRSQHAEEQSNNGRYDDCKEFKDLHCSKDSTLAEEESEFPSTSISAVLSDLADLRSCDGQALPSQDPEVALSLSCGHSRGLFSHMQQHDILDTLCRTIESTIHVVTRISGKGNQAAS

N#Cc1ccc(Cl)cc1NC(=O)CCl
inactive: USP34 -0.22 | USP36 0.137 | USP38 -0.0529 | USP39 -0.0922 | USP4 -0.0565
